Test results taken from ChEMBL document CHEMBL1157539, “Thousands of chemical starting points for antimalarial lead identification” (Nature, 2010).

Columns and labels:
Assay type in all cases: functional
Plasmodium falciparum [1] = assay: GSK_TCMDC: Inhibition of Plasmodium falciparum 3D7 in whole red blood cells, using parasite LDH activity as an index of growth. Test compounds present at 2uM
Plasmodium falciparum [2] = assay: GSK_TCMDC: Inhibition of Plasmodium falciparum Dd2 in whole red blood cells, using parasite LDH activity as an index of growth. Test compounds present at 2uM
HepG2 = assay: GSK_TCMDC: Percent inhibition of human HepG2 cell line. Test compounds present at 10uM.

Row | Compound | Inhibition (Plasmodium falciparum [1]) | Inhibition (Plasmodium falciparum [2]) | Inhibition (HepG2)
1 | Cc1cc(N2CCCCC2)nc2ccc(NC(=O)c3cccc([N+](=O)[O-])c3)cc12 | 95% | 99% | 9%
2 | CCCCOC(=O)C1=C(C)NC2=C(C(=O)CCC2)C1c1ccc(OC)c(Br)c1 (stereo not drawn) | 93% | 87% | 5%
3 | O=C(O)C(F)(F)F.c1ccc(CCNCc2ccc(-c3ccc(CNCc4ccc5c(c4)OCO5)cc3)nc2)cc1 | 94% | 67% | 24%
4 | CC(=O)c1c[nH]c(C(=O)Nc2ccc(-c3cn4ccccc4n3)cc2)c1 | 98% | 95% | 20%
5 | CCc1cn2c3c(cc(C(=O)N[C@@H](Cc4ccccc4)[C@H](O)CNC4CCOCC4)cc13)N(C)S(=O)(=O)C2.O=CO | 99% | 98% | 13%
6 | CCCC(C)Nc1nc(C)cc(N[C@@H](Cc2ccccc2)C(=O)NCc2cccc(F)c2)n1.O=C(O)C(F)(F)F (stereo partly drawn) | 100% | 75% | 9%
7 | Nc1nc(N)c2c(ccc3ccccc32)n1 | 98% | 20% | 60%
8 | CC(C)CNCc1cccc(-c2cccc(CN(CCCN3CCN(C)CC3)C(=O)CCC3CCCC3)c2)c1.O=C(O)C(F)(F)F | 100% | 96% | 45%
9 | CCOC(=O)Cc1nc(C(=O)OCC)c(N)[nH]1.Cl | 94% | 24% | 2%
10 | Cc1cc2nc(-c3ccc(/C=C/C(=O)NCc4ccc(Cl)c(Cl)c4)cc3)[nH]c2cc1C | 98% | 83% | 32%
11 | CN(CCCCNC(=O)c1ccc(-c2ccccc2)cc1)C1CCc2c(O)cccc2C1.O=C(O)C(=O)O (stereo not drawn) | 100% | 21% | 24%
